Source: PubChem BioAssay
BAZ2B block: qHTS Assay for Inhibitors of BAZ2B; Potency, µM (titrated, usually from 114 µM), hits mostly inhibitors; 4.4% of 360,000 active; AlphaScreen BAZ2B-H3K14Ac peptide displacement; also: nearly all actives have a fitted effect of over 60% in size
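BAZ2B (50 nM) with biotin-H3(5-23)K14Ac peptide (50 nM) in PBS pH 7.4, 0.01% Tween-20, preformed 30 min, then compound 30 min at room temperature; top concentration 110uM. AlphaScreen streptavidin donor/nickel chelate acceptor beads (10 ug/mL final), 20 min dark, signal read.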
CtBP-E1A inh: qHTS Assay for Inhibitors of the CtBP/E1A Interaction; AlphaScreen GST-E1A/His-CtBP binding, 1536-well; hits give low values; AID 651724, 2012; activity change, % (no concentration beside the values); 0.49% of 340,000 active; CtBP / adenovirus E1A interaction (AlphaScreen); in the data active = activity change below about -65%; inconclusive = mostly about -30% to -63%
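Homogeneous bead-based format: GST-tagged E1A captured on glutathione donor beads, His-tagged CtBP on nickel acceptor beads; compounds precede bead addition by 2 h at 37 °C.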
TDP1 inh: qHTS Assay for Inhibitors of Tyrosyl-DNA Phosphodiesterase (TDP1) | Tyrosyl-DNA phosphodiesterase 1 (Homo sapiens), Q9NUW8 | recombinant TDP1, AlphaScreen DNA substrate cleavage | Potency, µM (series often up to 130 µM), actives largely listed as inhibitors | 0.28% of 350,000 active | AID 485290, 2010; also: nearly all actives have a fitted effect of over 40% in size
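Signal: AlphaScreen proximity between streptavidin donor and anti-FITC acceptor beads on intact substrate. Reaction: Tdp1 1 nM, substrate 15 nM final, 5 min RT after 15 min compound preincubation.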
HP1b chromo inh: HTS for Inhibitors of HP1-beta Chromodomain Interactions with Methylated Histone Tails. Chromobox protein homolog 1 (Homo sapiens), P83916. AlphaScreen HP1-beta / biotin-H3K9me3 peptide binding. Potency, µM (series often up to 114 µM), hits mostly inhibitors. 0.56% of 390,000 active. AID 540317, 2011; also: nearly all actives have a fitted effect of over 70% in size
Target sequence (P83916 whole entry, looked up): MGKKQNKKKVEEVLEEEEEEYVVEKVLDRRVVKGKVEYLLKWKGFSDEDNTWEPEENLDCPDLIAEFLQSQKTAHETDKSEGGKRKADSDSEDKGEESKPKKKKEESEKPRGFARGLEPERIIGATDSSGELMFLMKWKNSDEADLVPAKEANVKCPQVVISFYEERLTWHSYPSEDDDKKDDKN
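Compound inhibition of the preformed complex between 50 nM HP1-beta and 50 nM biotinylated H3K9me3 peptide was read by AlphaScreen. Buffer was PBS pH 7.4 with 0.01% Tween-20. Incubations ran 30 min at room temperature, with 10 ug/mL donor/acceptor beads.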
JMJD2A Tudor inh: qHTS Assay for Inhibitors of JMJD2A-Tudor Domain; Lysine-specific demethylase 4A (Homo sapiens), O75164; AlphaScreen JMJD2A-Tudor / H3K4me3 peptide binding; Potency, µM (series often up to 114 µM), hits mostly inhibitors; 4.4% of 390,000 active; AID 504339, 2011; also: nearly all actives have a fitted effect of over 50% in size
Six1-Eya2 blk: qHTS Assay for Inhibitors of the Six1/Eya2 Interaction; activity change, % (test concentration not listed); Homeobox protein SIX1 (Homo sapiens) + Protein phosphatase EYA2 (Homo sapiens), …; AlphaScreen GST-Six1/His-Eya2 binding, biochemical; hits give low values; 0.56% of 360,000 active; in the data active = activity change below about -65%; inconclusive = mostly about -30% to -63%
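AlphaScreen with GST-Six1 and His-Eya2 (5X mix: 250 nM and 500 nM), glutathione donor and nickel acceptor beads; buffer 50 mM Tris pH 8.0, 300 mM NaCl, 1 mM TCEP; 1 h at 37 C in the dark.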
Numbers stand for hits; – = inactive; ? = inconclusive; · = not tested or not shown; [ ] = another dose, or the depositor's remark. Compounds with a hit are over-represented: about 5.3% of the library has one in this group of screens. Unless noted, calls follow the shape of the dose curve; as a rule, active = well fitted inhibition curve with a large enough effect; inconclusive = small, poorly fitted or top-dose-only effect; inactive = no such curve, though single readings can be large or run the other way.

SMILES	BAZ2B block	CtBP-E1A inh	TDP1 inh	HP1b chromo inh	JMJD2A Tudor inh	Six1-Eya2 blk
CCc1ccc(O)c(N=Cc2ccccc2O)c1	?	–	–	–	?	–
Cc1cc2c(nc1C)CCCCN2C[C@H](C)O/N=C1/[C@H]2O[C@@H]2[C@@H](O)[C@H]2[C@H]1CCn1c(=O)n(-c3ccccc3)c(=O)n12	·	·	–[21 µM]	·	·	·
COc1ccc(N2CC(NC(=O)c3ccc4c(c3)OCO4)CC2=O)cc1OC (stereo unspecified)	–	·	–	–	–	·
Cc1nnc(SCC2=C(C(=O)O)N3C(=O)C(NC(=O)Cc4ccccc4)C3SC2)s1 (stereo unspecified)	?	·	?	–	–	–
COc1cc(NC(=O)Cn2c(=O)n(Cc3ccco3)c(=O)c3sc4ccccc4c32)cc(OC)c1	–	·	–	–	–	·
CCN(CC)c1ccc2c(c1)CCCN2	45µM	·	–	·	·	·
COc1cccc(/C=C/c2nc(C#N)c(NCCc3ccc(OC)c(OC)c3)o2)c1	–	·	–	–	–	·
Cc1nc2ccn(Cc3cccs3)c(=O)c2cc1C(=O)NCc1ccc(Br)cc1	–	·	–	–	–	·
CCCCC(=O)NC(c1ccccc1OC)c1ccc2cccnc2c1O (stereo unspecified)	?	-92	–	–	–[11.4 µM]	-76
Cn1c(=O)c2c(c3ccccc31)OC(=O)CC2c1ccc(C(F)(F)F)cc1 (stereo unspecified)	–	·	–	–	–	·
Nc1nc(CSc2nnnn2-c2ccccc2)nc(N2CCCc3ccccc32)n1	–	–	–	–	–	–
CN(C)CCCNc1ncnc2sc(-c3ccccc3)cc12	56µM	·	·	?	5.6µM	–
CN(C)CCOc1cccc(Cl)c1	?	–	–	?	22µM	–
CN1CCN(/N=C/c2ccc(N(c3ccccc3)c3ccccc3)cc2)CC1	35µM	–	–	–	18µM	–
Nc1cc(Nc2ccccc2)c2nonc2c1[N+](=O)[O-]	–	–	·	–	–	?
CCCCN(C)CCCNC(=O)CN1N=C(c2ccc(Cl)cc2)CCC1=O	–	–	·	–	–	–
Cc1ccc(C)c(N=Nc2nc3ccccc3n2C)c1	8.91µM	–	–	15.8µM	25.1µM	?
O=c1oc2cc(O)c(Cl)cc2c2ccccc12	–	–	–	–	–	–
O=C1C=CC(=Nc2ccc(F)cc2)O1	·	–	·	22.4µM	44.7µM	–
CCc1ccc(C2c3c(n[nH]c3C)C(=O)N2c2ccc(C)cc2)cc1 (stereo unspecified)	·	·	–	–	–	·
Cc1cccc(-c2nc(SCC(=O)Nc3cccc(C(F)(F)F)c3)n3[nH]c(=O)cc3n2)c1	50.1µM	·	·	?	50.1µM	·
Cc1csc2ncc(C(=O)NCc3ccco3)c(=O)n12	–	–	44.7µM	–	–	–
COc1ccc(-n2c(C)cc(C(=O)CCl)c2C)cc1	44.7µM	–	–	–	?	–
COc1cccc([C@@H]2Oc3ccc(Br)cc3C(=O)[C@H]2OC(=O)Nc2cc(OC)c(OC)c(OC)c2)c1	·	·	–	·	·	·
CN(C)S(=O)(=O)c1ccc(SCC(=O)Nc2cccc(S(=O)(=O)N3CCCC3)c2)nc1	·	·	·	–	–	–
SMILES	BAZ2B block	CtBP-E1A inh	TDP1 inh	HP1b chromo inh	JMJD2A Tudor inh	Six1-Eya2 blk
COc1ccccc1Nc1nn2c(=O)c3ccc(C(=O)NC4CCCCC4)cc3nc2s1	–	·	–	–	–	·
CCOC(=O)CNC(=O)N1[C@H](c2cccs2)[C@@H](C)C(=O)[C@@H](C)[C@@H]1c1cccs1	–	·	–	–	–	·
OCCN1CCN(Cc2cccc(Oc3ccc(Cl)cc3)c2)CC1	?	–	–	–	–	–
COc1ccc(CNC(=O)c2ccc3c(c2)nc2n3CCCCC2)c(OC)c1	–	·	–	–	–	·
CN(C)c1ccc(CNC(=O)c2ccc(Cn3c(=O)c4cccn4c4cccnc43)cc2)cc1	–	·	–	–	–	·
Cc1nc2sccn2c1-c1nc(-c2cc3ccccc3o2)cs1	?	?	–	–	25.1µM	?
Cc1cc(NC(=O)CCc2ccc(C)o2)no1	–	–	–	–	–	-77
[O-]C(=C(C(=S)Nc1cccc2ccccc12)[n+]1ccccc1)c1ccc2c(c1)OCCO2	·	–	·	?	?	–
CC(C)(C)n1nnnc1C(c1ccncc1)N1CCN(c2ccc(O)cc2)CC1 (stereo unspecified)	–	–	–	?	45µM	–
CC12CCC(C(=O)NCc3ccccn3)(OC1=O)C2(C)C (stereo unspecified)	79µM	–	–	–	?	–
COc1ccc(C(=O)O)nc1C	–	·	–	–	5.6µM	–
CCN(CC)CCCNC1=C(Cl)C(=O)c2ccccc2C1=O	–	–	·	–	–	–
C[n+]1c(-c2ccccc2)cc2c(=Cc3ccccc3)c3ccccc3n21	·	–	·	?	39.8µM	?
Cc1cc(C)c2sc(N3CCN(C(=O)C4CC4)CC3)nc2c1	–	·	–	–	–	·
COc1ccc(N2CCN(C(=O)c3cc(=O)c4cc(C)c(C)cc4o3)CC2)cc1	–	–	·	–	56µM	–
CCOC(=O)C1=C(N)Oc2cc(O)ccc2C1c1cccc([N+](=O)[O-])c1 (stereo unspecified)	40µM	–	–	–	?	–
CCn1ccnc1CN(C)Cc1cn(-c2cc(C)ccc2C)nc1-c1ccccc1	?	–	·	–	?	–
CCOC(=O)c1ccc(S(=O)(=O)N2CCC(C(=O)OCC)CC2)cc1	–	–	–	–	–	–
OC[C@H](S)CS	·	·	12.6µM	·	·	·
Cc1cc(C)c(C(=O)COc2cccnc2[N+](=O)[O-])cc1C	50.1µM	–	–	–	56.2µM	–
O=C(O)c1sc(C(=O)O)c(-c2ccccc2)c1-c1ccccc1	·	–	·	·	·	–
CCCN1/C(=C2/SC(=S)N(CC)C2=O)C=Cc2ccccc21	2µM	-70	–	?	3.2µM	-80
O=C(O)c1ncc(-c2ccccc2)cn1	·	–	–	?	10µM	–
CCOc1ccc(/C=C2/SC(=S)N(CCC(=O)Nc3ccc(C(=O)O)cc3)C2=O)cc1	32µM	–	10µM	35µM	10µM	–
